Bioassay records as filed in PubChem BioAssay.
p-CIP stab down: lowers stability of the mouse p/CIP coactivator protein. Q05BA5. F442A p/CIP-EGFP cells, EGFP fluorescence, 16 h. decrease of EGFP signal, % at 10 µM. actives 0.01% (n = 290,000);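 active = EGFP signal decrease of at least 30% at 10 µM or well 3 SD below plate mean, unless failing retest; inactive = the rest, including hits failing retest or dose response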
Target sequence (Q05BA5 1-1403): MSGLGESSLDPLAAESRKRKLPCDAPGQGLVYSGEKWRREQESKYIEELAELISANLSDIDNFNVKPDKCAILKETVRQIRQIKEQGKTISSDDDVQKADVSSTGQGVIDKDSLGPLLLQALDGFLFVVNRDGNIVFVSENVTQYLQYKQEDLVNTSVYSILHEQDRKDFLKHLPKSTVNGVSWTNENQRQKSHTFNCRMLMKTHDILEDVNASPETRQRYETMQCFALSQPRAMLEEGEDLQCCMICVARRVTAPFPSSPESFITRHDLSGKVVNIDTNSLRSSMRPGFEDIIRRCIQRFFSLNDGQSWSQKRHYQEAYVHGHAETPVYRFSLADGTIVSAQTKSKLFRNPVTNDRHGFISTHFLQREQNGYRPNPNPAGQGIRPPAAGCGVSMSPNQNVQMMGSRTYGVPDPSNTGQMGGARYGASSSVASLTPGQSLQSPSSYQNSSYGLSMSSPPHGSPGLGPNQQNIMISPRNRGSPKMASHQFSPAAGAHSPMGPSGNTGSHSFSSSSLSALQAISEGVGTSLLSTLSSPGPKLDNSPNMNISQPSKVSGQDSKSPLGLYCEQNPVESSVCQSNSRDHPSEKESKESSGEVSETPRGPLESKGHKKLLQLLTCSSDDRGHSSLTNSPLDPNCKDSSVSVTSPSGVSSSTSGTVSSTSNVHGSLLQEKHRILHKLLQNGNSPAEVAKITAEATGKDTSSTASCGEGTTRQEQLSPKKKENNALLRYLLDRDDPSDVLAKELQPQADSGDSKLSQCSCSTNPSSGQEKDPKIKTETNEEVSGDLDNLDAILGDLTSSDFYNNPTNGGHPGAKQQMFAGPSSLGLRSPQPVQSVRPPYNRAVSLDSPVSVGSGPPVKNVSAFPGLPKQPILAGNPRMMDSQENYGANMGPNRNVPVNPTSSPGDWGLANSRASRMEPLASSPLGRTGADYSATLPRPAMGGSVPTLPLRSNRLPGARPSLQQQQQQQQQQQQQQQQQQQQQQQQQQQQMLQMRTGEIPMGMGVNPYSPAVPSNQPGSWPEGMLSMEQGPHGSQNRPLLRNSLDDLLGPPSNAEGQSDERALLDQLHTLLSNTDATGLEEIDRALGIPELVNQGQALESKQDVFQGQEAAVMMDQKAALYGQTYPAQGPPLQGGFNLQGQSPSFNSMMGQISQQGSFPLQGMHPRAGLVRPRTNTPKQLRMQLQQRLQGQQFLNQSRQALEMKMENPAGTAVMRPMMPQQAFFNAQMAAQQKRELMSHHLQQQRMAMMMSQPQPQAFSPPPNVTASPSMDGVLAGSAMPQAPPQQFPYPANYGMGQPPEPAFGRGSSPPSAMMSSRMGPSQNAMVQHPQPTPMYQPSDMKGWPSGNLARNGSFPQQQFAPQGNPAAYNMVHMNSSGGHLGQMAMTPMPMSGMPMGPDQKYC
PolyA inh: blocks polyadenylation in yeast reporter cells; S. cerevisiae SKY197-pL101 polyadenylation reporter, beta-gal luminescence; efflux-impaired pdr1/pdr3 knockout yeast; score 100 = 6 SD above DMSO; activity score, % at 12 µM; actives 0.02% (n = 300,000); AID 1875;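 active = lowest replicate activity score at least 50, where 100 means six control SD above control mean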;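 also: yeast exposed to compound for 9 h at 30 °C; higher score means more reporter readthrough which indicates perturbed polyadenylation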
HIF activator: HIF pathway transcriptional activation; U2OS HRE-luciferase reporter, luminescence; normalized: DMSO 0%, desferrioxamine 100%; activation, % at 7.5 µM (by protocol); actives 0.32% (n = 300,000); AID 1910;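 active = mean activation of at least 10% of the iron chelator positive control signal, with at least half of replicates also reaching 10%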
Platelet DG rel: modulates dense granule release in human platelets; human platelet-rich plasma, SFLLRN dense granule ATP release, luminescence; inhibition, %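 (compounds screened at 7.5 µM in platelet-rich plasma)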; actives 0.22% (n = 300,000); AID 1663;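 active = mean replicate score, as percent of positive control, at or above 50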
AHR activator: human AHR activation | activation, % at 5 µM | actives 2.5% (n = 320,000) | AHR-responsive luciferase reporter cells, luminescence; in the data active = activation above about 47%
Hits are given with their value. Rows were chosen to be rich in hits. Some 2.8% of all compounds tested hit in one or more screens of this group.

Results for COc1cc2ccccc2cc1C(=O)N/N=C/c1ccc2c(c1)OCO2 ?
p-CIP stab down: inactive; PolyA inh: inactive; HIF activator: inactive; Platelet DG rel: inactive

Results for O=c1[nH]c(S)c(/C=C2\C=Nc3ccccc32)s1 ?
p-CIP stab down: inactive; PolyA inh: inactive; HIF activator: inactive; Platelet DG rel: inactive; AHR activator: 57

What do the screens show for `Cc1cccc(NC(=O)Nc2ccncc2)c1`?
p-CIP stab down: inactive; PolyA inh: inactive; HIF activator: inactive; Platelet DG rel: inactive; AHR activator: 53

How did CC(=O)Nc1cccc(NC(=O)Cc2ccc3ccccc3c2)c1 do in these assays?
p-CIP stab down: inactive; PolyA inh: inactive; HIF activator: inactive; Platelet DG rel: inactive; AHR activator: inactive

How did Cc1cc(/C=C(\C#N)C(=O)NC2CC2)c(C)[nH]1 do in these assays?
p-CIP stab down: inactive; PolyA inh: inactive; HIF activator: inactive; Platelet DG rel: inactive; AHR activator: 58

What do the screens show for `CCCCNc1nc(Cl)nc(Nc2ccc(C)cc2)n1`?
PolyA inh: inactive; HIF activator: inactive; Platelet DG rel: inactive; AHR activator: inactive

What do the screens show for `CNC(=O)C1=C(C)Nc2nc3ccccc3n2C1c1ccc(F)cc1` (centres undefined)?
p-CIP stab down: inactive; PolyA inh: inactive; HIF activator: inactive; Platelet DG rel: inactive; AHR activator: inactive

Results for COc1cc(C#Cc2c(-c3cncn3C)n(C)c3ccc(-c4cnc(N5CCOCC5)nc4)cc23)cc(OC)c1 ?
AHR activator: inactive

How did C/C(=N\Nc1nc2ccccc2s1)c1cccs1 do in these assays?
p-CIP stab down: inactive; PolyA inh: inactive; HIF activator: inactive; Platelet DG rel: inactive; AHR activator: 58

Results for Cc1cc(C(=O)NC2=NCCS2)cs1 ?
p-CIP stab down: inactive; PolyA inh: inactive; Platelet DG rel: inactive; AHR activator: inactive

Results for C/C(=N\NC(=O)c1sccc1-n1cccc1)c1cccs1 ?
p-CIP stab down: inactive; PolyA inh: inactive; HIF activator: inactive; Platelet DG rel: inactive; AHR activator: 78

How did Cc1ccc(N2CC3=C(C2=O)C(c2ccccc2)NC(=O)N3C)cc1 (centres undefined) do in these assays?
p-CIP stab down: inactive; PolyA inh: inactive; HIF activator: inactive; Platelet DG rel: inactive; AHR activator: inactive

What do the screens show for `COc1ccccc1NC(c1cccnc1)c1ccc2cccnc2c1O` (centres undefined)?
p-CIP stab down: inactive; PolyA inh: inactive; HIF activator: 12; Platelet DG rel: inactive; AHR activator: inactive

Results for Cc1ccc2cccnc2c1NC(=S)NC(=O)c1ccccc1 ?
p-CIP stab down: inactive; PolyA inh: inactive; HIF activator: inactive; Platelet DG rel: inactive; AHR activator: 69

Results for CCc1nc2ccccc2c(C(=O)OCC(=O)C(C)(C)C)c1C ?
p-CIP stab down: inactive; PolyA inh: inactive; HIF activator: inactive; Platelet DG rel: inactive; AHR activator: inactive

How did Cc1cccc(N=c2c([N+](=O)[O-])nn(-c3ccc(Cl)cc3)n2O)c1 do in these assays?
p-CIP stab down: inactive; PolyA inh: inactive; HIF activator: inactive; Platelet DG rel: inactive; AHR activator: 62

What do the screens show for `O=C(Cn1cnc2c(cnn2-c2ccccc2)c1=O)OCc1ccccc1`?
p-CIP stab down: inactive; PolyA inh: inactive; HIF activator: inactive; Platelet DG rel: inactive; AHR activator: inactive

How did Nc1nc(COC(=O)C2CCN(C(=O)c3ccc(Cl)cc3)CC2)nc(Nc2ccccc2)n1 do in these assays?
AHR activator: inactive

What do the screens show for `COc1ccc(-c2cc3ccccc3cn2)cc1`?
AHR activator: 51

How did O=[N+]([O-])c1ccc(/C=N/Nc2ccc3ccccc3c2)o1 do in these assays?
p-CIP stab down: inactive; PolyA inh: inactive; HIF activator: inactive; Platelet DG rel: inactive; AHR activator: 76

What do the screens show for `Cc1ccc(OCc2nc(C#N)c(NCc3ccco3)o2)cc1`?
p-CIP stab down: inactive; PolyA inh: inactive; HIF activator: inactive; Platelet DG rel: inactive; AHR activator: inactive

Results for Oc1cccc(/C=N/NC(=S)Nc2cccnc2)c1O ?
p-CIP stab down: inactive; PolyA inh: inactive; HIF activator: 14.1; Platelet DG rel: inactive; AHR activator: inactive
